Reference: the supplement of paper PMC7411054

Experiments:
Conditions in all cases: treatment time: 24 h
A549-ACTB-RAB5A [1] = experiment: phenotypically active (imaging signature differs from DMSO and reproducible) at any of 0.3-9 uM (binary (1 = active, 0 = inactive)); higher = active
Method in brief: (§1)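 After 24 h at 0.3, 1, 3 or 9 µM, with four wells per treatment, fifteen gene-edited A549, HepG2 and WPMY1 reporter lines carrying BFP, GFP and RFP/FusionRed were imaged live. Each well's live-cell features were expressed relative to solvent control wells. Deviation required ≥3 of 4 wells past the 95th percentile of control Euclidean distances, and reproducibility a median replicate Pearson correlation over the 95th percentile of non-replicates. Phenotypic activity rested on both.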

A549-CANX-COX4 = experiment: as above
Method in brief: as §1

A549-GM130-SQSTM1 = experiment: as above
Method in brief: as §1

A549-TP53BP1-CLTA [2] = experiment: as above
Method in brief: as §1

A549-TUBA1B-RELA = experiment: as above
Method in brief: as §1

HepG2-ACTB-RAB5A = experiment: as above
Method in brief: as §1

HepG2-CANX-COX4 = experiment: as above
Method in brief: as §1

HepG2-GM130-SQSTM1 = experiment: as above
Method in brief: as §1

HepG2-TP53BP1-CLTA [3] = experiment: as above
Method in brief: as §1

HepG2-TUBA1B-RELA = experiment: as above
Method in brief: as §1

WPMY1-ACTB-RAB5A = experiment: as above
Method in brief: as §1

WPMY1-CANX-COX4 = experiment: as above
Method in brief: as §1

WPMY1-GM130-SQSTM1 [4] = experiment: as above
Method in brief: as §1

WPMY1-TP53BP1-CLTA [5] = experiment: as above
Method in brief: as §1

WPMY1-TUBA1B-RELA = experiment: as above
Method in brief: as §1

A549-ACTB-RAB5A [6] = experiment: lowest phenotypically active concentration; higher = less potent
Method in brief: as §1

A549-TP53BP1-CLTA [7] = experiment: as above
Method in brief: as §1

HepG2-TP53BP1-CLTA [8] = experiment: as above
Method in brief: as §1

WPMY1-GM130-SQSTM1 [9] = experiment: as above
Method in brief: as §1

WPMY1-TP53BP1-CLTA [10] = experiment: as above
Method in brief: as §1

Structure (SMILES)	phenotypically active (A549-ACTB-RAB5A [1])	phenotypically active (A549-CANX-COX4)	phenotypically active (A549-GM130-SQSTM1)	phenotypically active (A549-TP53BP1-CLTA [2])	phenotypically active (A549-TUBA1B-RELA)	phenotypically active (HepG2-ACTB-RAB5A)	phenotypically active (HepG2-CANX-COX4)	phenotypically active (HepG2-GM130-SQSTM1)	phenotypically active (HepG2-TP53BP1-CLTA [3])	phenotypically active (HepG2-TUBA1B-RELA)	phenotypically active (WPMY1-ACTB-RAB5A)	phenotypically active (WPMY1-CANX-COX4)	phenotypically active (WPMY1-GM130-SQSTM1 [4])	phenotypically active (WPMY1-TP53BP1-CLTA [5])	phenotypically active (WPMY1-TUBA1B-RELA)	lowest phenotypically active concentration (A549-ACTB-RAB5A [6])	lowest phenotypically active concentration (A549-TP53BP1-CLTA [7])	lowest phenotypically active concentration (HepG2-TP53BP1-CLTA [8])	lowest phenotypically active concentration (WPMY1-GM130-SQSTM1 [9])	lowest phenotypically active concentration (WPMY1-TP53BP1-CLTA [10])
Fc1ccccc1C1=NCC(=S)N(CC(F)(F)F)c2ccc(Cl)cc21 [quazepam]	0 (inactive)	0 (inactive)	0 (inactive)	0 (inactive)	0 (inactive)	0 (inactive)	0 (inactive)	0 (inactive)	0 (inactive)	0 (inactive)	0 (inactive)	0 (inactive)	0 (inactive)	0 (inactive)	0 (inactive)	–	–	–	–	–
C=C1[C@@H](C)[C@H]2[C@H](Cc3ccccc3)NC(=O)[C@]23OC(=O)C=C[C@H](O)CCC[C@@H](C)CC=C[C@H]3[C@@H]1O [Cytochalasin B]	1 (active)	1 (active)	1 (active)	1 (active)	1 (active)	1 (active)	1 (active)	1 (active)	1 (active)	1 (active)	1 (active)	1 (active)	1 (active)	1 (active)	1 (active)	≤ 0.3 µM	3 µM	3 µM	3 µM	3 µM
COC1=CC(C)=C[C@@H](C)[C@@H](O)[C@@H](C)CC(C)=CC=C[C@H](OC)[C@@H]([C@@H](C)[C@@H](O)[C@H](C)[C@@]2(O)C[C@@H](O)[C@H](C)[C@@H](C(C)C)O2)OC1=O [Bafilomycin A1]	1 (active)	1 (active)	1 (active)	1 (active)	1 (active)	1 (active)	1 (active)	1 (active)	1 (active)	1 (active)	1 (active)	1 (active)	1 (active)	1 (active)	1 (active)	≤ 0.3 µM	3 µM	9 µM	1 µM	3 µM
C[C@]12C/C(=C\O)C(=O)C[C@@H]1CC[C@@H]1[C@@H]2CC[C@@]2(C)[C@H]1CC[C@]2(C)O [oxymetholone]	1 (active)	0 (inactive)	0 (inactive)	0 (inactive)	0 (inactive)	0 (inactive)	0 (inactive)	0 (inactive)	0 (inactive)	0 (inactive)	0 (inactive)	0 (inactive)	0 (inactive)	0 (inactive)	0 (inactive)	9 µM	–	–	–	–
COc1cc2c(cc1OC)[C@@]13CCN4CC5=CCO[C@H]6CC(=O)N2[C@H]1[C@H]6[C@H]5C[C@H]43 [Brucine]	0 (inactive)	0 (inactive)	0 (inactive)	0 (inactive)	0 (inactive)	0 (inactive)	0 (inactive)	0 (inactive)	0 (inactive)	0 (inactive)	0 (inactive)	0 (inactive)	0 (inactive)	0 (inactive)	0 (inactive)	–	–	–	–	–
COC[C@H]1OC(=O)c2coc3c2[C@@]1(C)C1=C(C3=O)[C@@H]2CCC(=O)[C@@]2(C)C[C@H]1OC(C)=O [wortmannin]	1 (active)	1 (active)	1 (active)	1 (active)	1 (active)	0 (inactive)	0 (inactive)	0 (inactive)	0 (inactive)	0 (inactive)	0 (inactive)	0 (inactive)	0 (inactive)	0 (inactive)	0 (inactive)	1 µM	9 µM	–	–	–
OCC[N+]12CN3CN(CN(C3)C1)C2	0 (inactive)	0 (inactive)	0 (inactive)	0 (inactive)	0 (inactive)	0 (inactive)	0 (inactive)	0 (inactive)	0 (inactive)	0 (inactive)	0 (inactive)	0 (inactive)	0 (inactive)	0 (inactive)	0 (inactive)	–	–	–	–	–
O=c1cccc2n1C[C@H]1CNC[C@H]2C1 [Cytisine nitrate hydrate]	0 (inactive)	0 (inactive)	0 (inactive)	0 (inactive)	0 (inactive)	0 (inactive)	0 (inactive)	0 (inactive)	0 (inactive)	0 (inactive)	0 (inactive)	0 (inactive)	0 (inactive)	0 (inactive)	0 (inactive)	–	–	–	–	–
C=C[C@H]1C[N@@]2CC[C@H]1C[C@H]2[C@H](O)c1ccnc2ccccc12 [(-)-Cinchonidine]	0 (inactive)	0 (inactive)	0 (inactive)	0 (inactive)	0 (inactive)	0 (inactive)	0 (inactive)	0 (inactive)	0 (inactive)	0 (inactive)	0 (inactive)	0 (inactive)	0 (inactive)	0 (inactive)	0 (inactive)	–	–	–	–	–
CC(C)C[C@H](CN)CC(=O)O [pregabalin]	0 (inactive)	0 (inactive)	0 (inactive)	0 (inactive)	0 (inactive)	0 (inactive)	0 (inactive)	0 (inactive)	0 (inactive)	0 (inactive)	0 (inactive)	0 (inactive)	0 (inactive)	0 (inactive)	0 (inactive)	–	–	–	–	–
